Compound activity deposited in PubChem BioAssay by several laboratories.
SKKanGAS inh = blocks kanamycin growth of S. pyogenes SKKanGAS strain; actives 1.3% (n = 300,000); BacTiter-Glo, 6 h; inhibition, % at 7.5 µM;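 active means mean replicate score, as percent of positive control median, at least 50; inconclusive means mean below 50 but one replicate at or above 50; inactive means mean and every replicate below 50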;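 further: strain carries kanamycin resistance gene driven by streptokinase promoter and grows in 40 µg/ml kanamycin; loss of luminescence reflects streptokinase promoter inhibition or plain growth inhibition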
PfHsp90 yeast 2 = reduces growth (ATP signal) of yeast expressing P. falciparum Hsp90; actives 0.32% (n = 310,000); AID 504621; inhibition, % at 9.4 µM; S. cerevisiae expressing PfHsp90, BacTiter-Glo ATP, 48 h; yeast lacking PDR1 and PDR3 efflux regulators;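 active means every replicate shows inhibition above about 80%, whatever the replicate mean, limit read from the data; inconclusive means mean inhibition reaches the set limit but some replicate falls short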
TIM10 inh = TIM10 yeast growth inhibition | S. cerevisiae TIM10 strain growth, BacTiter-Glo luminescence, 24 h | inhibition, % at 10 µM | actives 1.4% (n = 330,000) | AID 463195;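 active means inhibition of 40% or more at the single tested concentration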;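 further: wild-type TIM10 isogenic control strain grown at permissive 25 °C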
tim10-1 inh = growth inhibitors of tim10-1 mutant yeast; S. cerevisiae tim10-1 ts strain growth, BacTiter-Glo, 24 h; inhibition, % at 20 µM; actives 2.2% (n = 330,000); AID 463190;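 active means inhibition of at least 40%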;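 further: mutant grown at 25 °C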
tim23-1 inh = inhibits growth of tim23-1 mutant yeast. S. cerevisiae tim23-1 growth, BacTiter-Glo luminescence, 24 h. inhibition, % at 20 µM. actives 1.3% (n = 330,000). AID 463212;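 active means growth inhibition of the mutant yeast at or above 50%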;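 further: temperature-sensitive mutant grown at 25 °C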
NALP1 yeast inh = NALP1 inhibition | S. cerevisiae NALP1/ASC/caspase-1 growth, X-gal OD620, 72 h | inhibition, % at 10 µM | actives 0.61% (n = 280,000) | AID 2071; in the data active means inhibition mostly above about 24%, no sharp cut-off; inactive means mostly below about 32%
tim10-1 conf = confirmation of tim10-1 mutant yeast growth inhibitors; shares compounds with tim10-1 inh; S. cerevisiae tim10-1 ts strain growth, BacTiter-Glo, 24 h; inhibition, % at 20 µM; actives 56% (n = 7,400);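 active means inhibition of yeast growth at or above a set limit in either of two repeat tests at 20 µM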;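 further: tim10-1 mutant grown at permissive 25 °C to find synthetic lethal compounds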
Each line names hits and unclear results; the compound was inactive in the other large screens (follow-up assays come after a bar, where shown). Compounds with a hit are over-represented: about 4.8% of the library has one in this group of screens.

Cc1cc(C)cc(Nc2ncc3c(n2)CC(c2ccco2)CC3=O)c1 (stereo not given)	tim10-1 inh 45 | tim10-1 conf 33
Cn1c(C(=O)NC2CCCCC2)cc2c(=O)n(C)c3ccccc3c21	none
Cc1ccc(N=Nc2c(O)n(CN3CCOCC3)c3ccccc23)cc1	tim10-1 inh 43.7 (no result: PfHsp90 yeast 2) | tim10-1 conf 32.5
CN1CCC(CO)(Cc2ccccc2)CC1	none
N/C(=N\N=C/c1ccc(F)cc1)N/N=C\c1ccc(F)cc1	tim10-1 inh 44.0 | tim10-1 conf inactive
O=C(NCc1ccco1)c1cc(S(=O)(=O)N2CCOCC2)ccc1Br	none
O=C(c1cc(-c2ccccn2)nc2ccc(Cl)cc12)N1CCN(CCc2ccccc2)CC1	none
CC(C)c1ccc(NC(=O)CCNS(=O)(=O)c2cc(Br)cnc2N)cc1	none
N#Cc1c(-c2ccccc2)cc(-c2ccccc2)nc1SCc1nnc(-c2ccccc2)o1	none (no result: PfHsp90 yeast 2)
Cc1cc(C)nc(N2N=C(CSc3ccc(Cl)cc3)CC2=O)n1	tim10-1 inh 44.7 | tim10-1 conf inactive
O=S(=O)(Nc1cccc2cccnc12)c1ccc(S(=O)(=O)N2CCCC2)cc1	tim10-1 inh 50 | tim10-1 conf 39
c1ccc(COc2ccc(OCCCCN3CCCC3)cc2)cc1	none
CCOc1ccccc1N1CCN(C(=O)Nc2cccc(Cl)c2)CC1	tim10-1 inh 44.5 (no result: PfHsp90 yeast 2) | tim10-1 conf inactive
C[C@@]12C(=O)Nc3ccc(Cl)cc3C(=O)N1[C@H]1c3cc(Cl)ccc3OC[C@@H]1[C@@H]2c1ccccc1	none (no result: SKKanGAS inh, NALP1 yeast inh)
O=C(c1ccc(N2CCN(C(=O)c3ccccc3Br)CC2)cc1)c1cccc(F)c1	none
S=C(Nc1ccc(Cl)cc1)N(CCCN1CCOCC1)Cc1cccs1	tim10-1 inh 40.9 | tim10-1 conf inactive
Cc1cc(C)cc(N2C(=O)CC(Sc3nnnn3-c3ccccc3)C2=O)c1 (stereo not given)	tim10-1 inh 51, NALP1 yeast inh 43 | tim10-1 conf 51
CC1CN(C(=O)/C=C/c2ccc([N+](=O)[O-])s2)CC(C)O1 (stereo not given)	none
CC(C)(O)c1[nH]c2ccc(C#N)cc2c1C(C)(C)O	none (no result: PfHsp90 yeast 2)
Nc1ccccc1-c1nnc(-c2ccc(-c3ccccc3)cc2)o1	tim10-1 inh 47 (no result: PfHsp90 yeast 2) | tim10-1 conf inactive
O=S(=O)(c1ccccc1)N1CCC(=NO)CC1	none
O=C(NCc1ccccc1)c1nc(-c2cccs2)no1	tim10-1 inh 40.2 (no result: SKKanGAS inh) | tim10-1 conf 37.5
O=C(OCC(=O)C12CC3CC(CC(C3)C1)C2)c1ccccc1O	none (no result: SKKanGAS inh, NALP1 yeast inh)
c1ccc2c(c1)ccc1nnc(SCc3ccc4c(c3)OCCO4)n12	tim10-1 inh 45 | tim10-1 conf 29
O=C(O)C1C2C=CC(C2)C1C(=O)Nc1cccc(C(=O)N2CCCCC2)c1 (stereo not given)	none
O=C(c1ccc2ncsc2c1)N1CCN(c2ccccc2Cl)CC1	tim10-1 inh 48.9 | tim10-1 conf 37.8
CCCc1ccc(OC(=O)c2cccs2)cc1	none
COc1ccc(C2/C=C\CN(C(=O)OCc3ccccc3)CC(=O)N2Cc2ccc(F)cc2)cc1 (stereo not given)	none (no result: PfHsp90 yeast 2)
COc1cc(C(c2c(C)[nH][nH]c2=O)c2c(C)[nH][nH]c2=O)cc(Br)c1OC	none
CC(CCc1ccccc1)NC(=O)Cc1ccc(Br)cc1 (stereo not given)	none
CC(C)=CCc1c(O)cc(O)c2c1OC(c1ccc(O)cc1)CC2=O (stereo not given)	none (no result: NALP1 yeast inh)
CSc1ccc(/C=C/C(=O)c2c(O)cc(C)oc2=O)cc1	tim10-1 inh 46.9 | tim10-1 conf 38.5
S=C(Nc1ccc(Br)cc1)NC1CCCC1	none
COc1ccc(OCCCC(=O)ON=C(N)c2ccccc2C)cc1	tim10-1 inh 44.1 (no result: SKKanGAS inh, NALP1 yeast inh) | tim10-1 conf 55.9
C/C(=N\NC(=O)CNc1cccc(C)c1)c1ccc(Br)s1	tim10-1 inh 40.3 | tim10-1 conf inactive
COc1ccccc1NC(=S)Nc1cccc(F)c1	none
CN(C)C(=O)C12CCC(C)(c3nc4ccccc4nc31)C2(C)C (stereo not given)	tim10-1 inh 42 | tim10-1 conf inactive
C=CCNC(=S)NNC(=O)c1cccn(Cc2ccc(Cl)cc2Cl)c1=O	tim10-1 inh 46.5 (no result: PfHsp90 yeast 2) | tim10-1 conf inactive
CCC(C)NC(=O)c1c(N)n(/N=C/c2ccccn2)c2nc3ccccc3nc12 (stereo not given)	SKKanGAS inh 86.6, tim10-1 inh 41.6 | tim10-1 conf inactive
Cc1cc(C)cc(-n2ncc3c2CCCC3NC(=O)c2cc(C)oc2C)c1 (stereo not given)	none
CCc1ccc(OCC(=O)Oc2ccc([N+](=O)[O-])cc2)cc1	none
CCn1c(SCc2ccc(C(=O)Nc3nccs3)cc2)nnc1-c1ccc(NC(C)=O)cc1	none
O=C(NN=C(c1ccccc1)c1ccccc1)C(CCl)C1CCCCC1 (stereo not given)	none (no result: SKKanGAS inh, NALP1 yeast inh)
CC(C)COP(=O)(OCC(C)C)C(O)c1ccc2c(c1)OCO2 (stereo not given)	none
CCCc1cc(=O)oc2c(C)c(OCC(=O)Nc3ccc(CN4CCOCC4)cc3)ccc12	tim10-1 inh 40 | tim10-1 conf 33
O=[N+]([O-])c1cc(/C=N/O)ccc1Oc1cccc(Cl)c1	tim10-1 inh 60.5 | tim10-1 conf 55.0
COc1ccc(C(=O)NCC(c2ccco2)N2CCCC2)cc1S(=O)(=O)N1CCCCC1C (stereo not given)	none (no result: SKKanGAS inh, NALP1 yeast inh)
CC1(C)CC(NC(=O)COc2ccccc2Cl)CC(C)(C)N1	none
COc1ccc(CCNC(=O)c2cc(-c3ccc(Cl)c(Cl)c3)oc2C)cc1	SKKanGAS inh 53, tim10-1 inh 40 | tim10-1 conf 36
c1cncc(-c2noc(-c3ccc4ccccc4c3)n2)c1	none
Cc1ccccc1OCC(=O)Nn1c(COc2ccccc2)nc2ccccc2c1=O	tim10-1 inh 45.5 | tim10-1 conf inactive
CCCCCCCC(=O)N/N=C/c1ccc(Br)cc1	tim10-1 inh 54 (no result: SKKanGAS inh) | tim10-1 conf inactive
CC(C)(C)c1ccc(-c2csc(NNC3=NCCCCC3)n2)cc1	tim10-1 inh 45.0 | tim10-1 conf inactive
